Assay results as given in PubChem BioAssay (NCATS).
Inconclusive results are not listed. Activity calls are given as the source filed them. Calls follow the shape of the dose curve; as a rule, active = well fitted inhibition curve with a large enough effect; inconclusive = small, poorly fitted or top-dose-only effect; inactive = flat fitted curve, though single readings scatter.

Key:
[1] = Drug repurposing screens with cells derived from glioblastoma tumor samples (AID 1345199); conditions: GBM patient neurospheres viability, ATP luminescence, 48 h; also: nearly all actives have a fitted effect of over 40% in size
Procedure, shortened: (§1)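 Primary testing used CD133+ neurospheres from four GBM patients, seven concentrations, 48 h exposure and ATP-based viability; confirmation added three slower-growing patient lines.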

astro = control astrocytes; experiment: as above; conditions: viability, ATP luminescence, 48 h; series mostly up to 45.9 µM
Procedure, shortened: as §1

[2] = at 20 µM (top of the series), tumour line C
[3] = at 21.2 µM (top of the series), tumour line B
[4] = at 21.2 µM (top of the series), tumour line D
[5] = at 21.3 µM (top of the series), tumour line A
[6] = at 45.9 µM (top of the series), tumour line B
[7] = at 45.9 µM (top of the series), tumour line D
[8] = at 46 µM (top of the series), tumour line A
[9] = at 46.1 µM (top of the series), tumour line C
% is scaled to controls: 0 for no effect and ±100 for the full control effect; potency is read from the fitted curve at half-maximal effect.

NCc1ccccc1CC(=O)N[C@@H]1C(=O)N2C(C(=O)O)=C(CSc3nnnn3CC(=O)O)CS[C@H]12
inactive: activity, negative = cell killing [1, 2] -8.3% | activity, negative = cell killing [1, 3] -4.52% | activity, negative = cell killing [1, 4] -30% | activity, negative = cell killing [1, 5] -23.4% | Potency (astro)

CC[N+](CC)(CC)CCC(O)(c1ccccc1)C1CCCCC1 (centres undefined)
inactive: activity, negative = cell killing [1, 2] 3.9% | activity, negative = cell killing [1, 3] -4.74% | activity, negative = cell killing [1, 4] 0.449%

O=C(O)c1cc(=O)c2c3nc4ccccc4oc-3cc(=O)c2[nH]1
inactive: activity, negative = cell killing [1, 6] -7.08% | activity, negative = cell killing [1, 7] -5.52% | activity, negative = cell killing [1, 8] -20.9% | activity, negative = cell killing [1, 9] -22.4% | Potency (astro)

CC(C)NCC1CCc2cc(CO)c([N+](=O)[O-])cc2N1 (centres undefined)
inactive: activity, negative = cell killing [1, 2] -4.59% | activity, negative = cell killing [1, 3] -15% | activity, negative = cell killing [1, 4] -4.44%

C#CCOc1ccc2c(C)cc(=O)oc2c1
inactive: activity, negative = cell killing [1, 6] -16.6% | activity, negative = cell killing [1, 7] -17.5% | activity, negative = cell killing [1, 9] -16.5%

CC1(C)S[C@@H]2[C@H](NC(=O)Cc3ccccc3)C(=O)N2[C@H]1C(=O)O
inactive: activity, negative = cell killing [1, 6] -9.27% | activity, negative = cell killing [1, 7] -18.5% | activity, negative = cell killing [1, 8] -18.5% | activity, negative = cell killing [1, 9] -5.88% | Potency (astro)

CO[C@@H]1[C@@H](O[C@@H]2O[C@H](C)[C@@H](O[C@H]3C[C@@](C)(O)[C@@H](O)[C@H](C)O3)[C@H](N(C)C)[C@H]2O)[C@@H](CC=O)C[C@@H](C)[C@@H](O[C@@H]2CC[C@H](N(C)C)[C@@H](C)O2)/C=C/C=C/C[C@@H](C)OC(=O)C[C@H]1O
inactive: activity, negative = cell killing [1, 2] -1.82% | activity, negative = cell killing [1, 3] 2.63% | activity, negative = cell killing [1, 4] 8.89% | Potency (astro)

COC(F)(F)C(Cl)Cl
inactive: activity, negative = cell killing [1, 6] -7.55% | activity, negative = cell killing [1, 7] -1.1% | activity, negative = cell killing [1, 8] -22% | Potency (astro)

CNC(C)[C@@H]1CC[C@@H](N)[C@@H](O[C@H]2[C@H](O)[C@@H](O[C@H]3OC[C@](C)(O)[C@H](NC)[C@H]3O)[C@H](N)C[C@@H]2N)O1 (some centres undefined)
inactive: activity, negative = cell killing [1, 2] -7.4% | activity, negative = cell killing [1, 3] -11.6% | activity, negative = cell killing [1, 4] 12.7% | activity, negative = cell killing [1, 5] -18.8% | Potency (astro)

OCCO[C@@H]1[C@@H](O)[C@H](O)[C@@H](CO)O[C@@H]1O
inactive: activity, negative = cell killing [1, 6] -12.3% | activity, negative = cell killing [1, 7] -11.5% | activity, negative = cell killing [1, 8] -14.9% | activity, negative = cell killing [1, 9] -19.4% | Potency (astro)

C=C(NC(=O)C(=C)NC(=O)c1csc(C2=N[C@@H]3c4csc(n4)[C@H]4NC(=O)c5csc(n5)[C@H]([C@](C)(O)[C@@H](C)O)NC(=O)[C@H]5CSC(=N5)C(=CC)NC(=O)C([C@@H](C)O)NC(=O)c5csc(n5)[C@]3(CC2)NC(=O)[C@H](C)NC(=O)C(=C)NC(=O)[C@H](C)NC(=O)C([C@@H](C)CC)NC2C=Cc3c([C@H](C)O)cc(nc3C2O)C(=O)O[C@@H]4C)n1)C(N)=O (some centres undefined)
inactive: activity, negative = cell killing [1, 2] -17.2% | Potency (astro)
active: Potency ([1]; tumour line A) 11.2 µM | Potency ([1]; tumour line B) 14.1 µM | Potency ([1]; tumour line D) 14.1 µM

CC(=O)N(CC(C)C(=O)O)c1c(I)cc(I)c(N)c1I (centres undefined)
inactive: activity, negative = cell killing [1, 2] -1.12% | activity, negative = cell killing [1, 3] -5.01% | activity, negative = cell killing [1, 4] -13.7% | activity, negative = cell killing [1, 5] -23.8% | Potency (astro)

Cc1cn([C@H]2C[C@H](O)[C@@H](CO)O2)c(=O)[nH]c1=O
inactive: activity, negative = cell killing [1, 6] -14.8% | activity, negative = cell killing [1, 7] 6.82% | activity, negative = cell killing [1, 8] -23.5% | activity, negative = cell killing [1, 9] -19.1% | Potency (astro)

CC1(C)S[C@@H]2[C@H](NC(=O)C(C(=O)O)c3ccsc3)C(=O)N2[C@H]1C(=O)O (some centres undefined)
inactive: activity, negative = cell killing [1, 6] 5.71% | activity, negative = cell killing [1, 7] -0.709% | activity, negative = cell killing [1, 8] 0.915% | activity, negative = cell killing [1, 9] -15.8% | Potency (astro)

CC(=O)N[C@@H](CC(=O)N[C@@H](CCC(=O)O)C(=O)O)C(=O)O
inactive: activity, negative = cell killing [1, 6] -3.93% | activity, negative = cell killing [1, 7] 0.816% | activity, negative = cell killing [1, 9] 6.84% | Potency (astro)
active: Potency ([1]; tumour line A) 22.4 µM

CC(=O)OCC(=O)[C@@]12OC3(CCCC3)O[C@@H]1C[C@H]1[C@@H]3CCC4=CC(=O)C=C[C@]4(C)[C@@]3(F)[C@@H](O)C[C@@]12C
inactive: activity, negative = cell killing [1, 6] -7.71% | activity, negative = cell killing [1, 7] -10.7% | activity, negative = cell killing [1, 9] 3.06% | Potency (astro)

O=C(COc1ccc(Cl)cc1)OCCNC12CC3CC(CC(C3)C1)C2
inactive: activity, negative = cell killing [1, 6] -5.61% | activity, negative = cell killing [1, 7] -18.7% | activity, negative = cell killing [1, 9] -2.27% | Potency (astro)

CC(=O)OCC(=O)[C@@]1(O)CC[C@H]2[C@@H]3C[C@H](C)C4=CC(=O)C=C[C@]4(C)[C@H]3[C@@H](O)C[C@@]21C
inactive: activity, negative = cell killing [1, 6] -16.5% | activity, negative = cell killing [1, 7] -18.9% | activity, negative = cell killing [1, 8] -15.4% | activity, negative = cell killing [1, 9] 1.15% | Potency (astro)

CCCCCCCCCCCCCCCC(=O)OCC(COC(=O)CCCCCCCCCCCCCCC)OC(=O)CCCCCCCCCCCCCCC
inactive: activity, negative = cell killing [1, 6] -15.6% | activity, negative = cell killing [1, 7] -3.31% | activity, negative = cell killing [1, 8] -22.2% | activity, negative = cell killing [1, 9] -9% | Potency (astro)

CC1(C)O[C@@H]2C[C@H]3[C@@H]4CCC5=CC(=O)C=C[C@]5(C)[C@H]4[C@@H](O)C[C@]3(C)[C@]2(C(=O)CO)O1
inactive: activity, negative = cell killing [1, 6] -5.55% | activity, negative = cell killing [1, 8] -10.6% | activity, negative = cell killing [1, 9] -10.7% | Potency (astro)
